In all, about 190,000 compounds went through this assay and about 1,300 (0.68%) were called active. Rule as the data show it: active = inhibition above about 50%; inactive = the rest. What follows is part of a selection rich in actives, with near analogues and random picks from the rest.

The target in the assay is Mannose-6-phosphate isomerase (Homo sapiens) (UniProt P34949). Put plainly: human PMI inhibitors, high substrate, primary screen, biochemical, fluorescence intensity, high mannose 6-phosphate (AID 1220). The note with it: recombinant PMI enzyme, coupled fluorescence intensity; at 20 µM; hits give high values.
Sequence of Mannose-6-phosphate isomerase (Homo sapiens) (P34949 whole entry, looked up): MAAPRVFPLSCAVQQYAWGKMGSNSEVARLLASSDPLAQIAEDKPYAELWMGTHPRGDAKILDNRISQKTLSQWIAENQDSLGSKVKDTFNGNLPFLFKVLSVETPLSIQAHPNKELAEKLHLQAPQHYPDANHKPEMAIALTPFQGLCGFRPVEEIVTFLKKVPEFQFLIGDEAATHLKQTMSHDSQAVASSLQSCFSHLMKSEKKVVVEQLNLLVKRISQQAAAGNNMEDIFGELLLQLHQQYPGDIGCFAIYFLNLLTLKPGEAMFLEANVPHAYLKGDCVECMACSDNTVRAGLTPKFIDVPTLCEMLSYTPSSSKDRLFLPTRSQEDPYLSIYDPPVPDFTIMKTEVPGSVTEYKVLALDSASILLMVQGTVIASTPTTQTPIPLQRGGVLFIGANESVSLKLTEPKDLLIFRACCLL
As usually defined, the inhibition is the drop in the measured response relative to a control, in per cent. With `COc1ccccc1N1CCN(c2cnccn2)CC1`, the inhibition is 5.8% (inactive).

For `COc1ccc(NC(=O)CSc2nc(N)c3cc4c(nc3n2)CCCC4)c(OC)c1`, the inhibition was -6.7% (inactive).

As to `CCCCCCC(=O)N=Nc1c(O)[nH]c2ccc([N+](=O)[O-])cc12`, the inhibition was 1.3% (inactive).

For `CCn1cc(S(=O)(=O)CC(=O)Nc2ccc3c(c2)OCCO3)c2ccccc21`, the inhibition was 53.3% (active).

For the compound `COc1ccc2c(c1)CCC1C2=NN(/C(C)=C\C(C)=O)C1c1ccc(F)cc1` (configuration not stated), the inhibition is 54.4% (active).

Regarding `COc1ccc(/C=N/NC(=O)c2cccc(NC(C)=O)c2)c(C(=O)O)c1OC`, the inhibition is -6.4% (inactive).

Consider `COc1ccc(C(=O)O/N=C(/C)c2cccs2)cc1`, for which the inhibition is -4.4% (inactive).

As for `CCCCC(=O)NC(c1ccco1)c1c(O)ccc2ccccc12` (configuration not stated), the inhibition is 30.3% (inactive).

As to `CC1(C)CC(c2nc(-c3ccccc3)cs2)CCS1` (configuration not stated), the inhibition was 0.5% (inactive).

As for `NC(=O)Cc1c[nH]c2cccc(O)c12`, the inhibition was 44.8% (inactive).

`O=C(Oc1c(CN2CCOCC2)cc(Cl)c2cccnc12)c1ccccc1`: the inhibition was 56.3% (active).

As to `CCN1C(=O)C2(C(C#N)=C(N)Oc3c2c(C)nn3-c2ccccc2)c2ccccc21` (configuration not stated), the inhibition is 62.1% (active).

Take `COCCNC(=O)/C(C#N)=C/c1cc(C)n(C2CCCCC2)c1C`: the inhibition is -6.4% (inactive).

Regarding `CCN(CC)c1ccc(NC(=S)NC(=O)Cc2ccccc2)cc1`, the inhibition is 50.1% (active).

On to `CN1CCN(Cc2c(O)ccc3c(-c4ccccc4)cc(=O)oc23)CC1`, for which the inhibition is 1.7% (inactive).

With `Cc1ccc(NS(=O)(=O)c2ccc3[nH]c(=O)c(=O)[nH]c3c2)cc1Cl`, the inhibition is 14.3% (inactive).

Take `COc1ccc(CNS(=O)(=O)NCc2ccc(OC)c(OC)c2)cc1`: the inhibition is -3.8% (inactive).

As for `O=C(Cc1c(F)cccc1Cl)NC1=NCCS1`, the inhibition is 9.7% (inactive).

Consider `O=C(CCl)Nc1cc(S(=O)(=O)N2CCCCCC2)ccc1Cl`, for which the inhibition is 4.5% (inactive).

`COc1cc(C2CC(=O)NC3=C2C(=O)CC(C)(C)C3)ccc1O` (configuration not stated): the inhibition is 4.3% (inactive).

With `O=C(NCCN1CCN(c2ccccc2)CC1)C1(S(=O)(=O)c2ccc(Cl)cc2)CC1`, the inhibition is 18% (inactive).

Regarding `CC(C)(C)c1nn(-c2ccccc2)c2[nH]c(=O)c(CNc3ccc4c(c3)OCCO4)cc12`, the inhibition is 5.7% (inactive).

`CC(/C=N\Nc1nnc2c(n1)[nH]c1c(C)cccc12)=C\c1ccco1`: the inhibition was 7% (inactive).

As for `CCCc1ccc(C#N)c(SC2CC(=O)N(c3ccc(OC)cc3)C2=O)n1` (configuration not stated), the inhibition was 40.6% (inactive).

Regarding `CCOC(=O)c1c(C)[nH]c(C)c1-c1ccccc1OC`, the inhibition was 1.6% (inactive).

For `Cn1c(Cn2c(=O)sc3ccccc32)nnc1SCC(=O)Nc1ccccc1F`, the inhibition was 0.2% (inactive).

Turning to `CCOc1cc(N2CCOCC2)c(OCC)cc1NC(=O)c1ccc(S(C)(=O)=O)cc1`, the inhibition was 54.7% (active).

As to `COC(=O)c1c(NC(=O)c2ccco2)sc(C(=O)N(C)C)c1C`, the inhibition was 1.2% (inactive).

As to `COCCCNC(=O)Cc1ccccc1OC`, the inhibition was -3.4% (inactive).

As for `COc1cccc(C2CC(=O)N3CN(c4ccccc4F)CSC3=C2C#N)c1` (configuration not stated), the inhibition is -11.4% (inactive).

On to `COCC(=O)Nc1nnc(CCc2ccccc2)s1`, for which the inhibition was 9.8% (inactive).

With `OCC(CO)(CO)N=Cc1cc(Br)ccc1O`, the inhibition was 27% (inactive).

For `COc1cc(OC)c(NC(=O)CC(C)=O)cc1Cl`, the inhibition was 26.6% (inactive).

For `COc1ccc(S(=O)(=O)N2CCN(CC(=O)Nc3ccc(F)c(F)c3)CC2)cc1`, the inhibition is -16.5% (inactive).

For `COc1ccc(CCN2C(=O)C3C4C=CC(C4)C3C2=O)cc1OC` (configuration not stated), the inhibition is 14% (inactive).

Turning to `COc1ccc([N+](=O)[O-])cc1N(CC(=O)NC1CCCC1)S(C)(=O)=O`, the inhibition is -1.4% (inactive).

As for `COc1cc(/C=C(\C#N)C(=O)c2c(C)[nH]c3ccccc23)cc(OC)c1OC`, the inhibition is 10.2% (inactive).

As to `O=C(NNc1cc(N2CCOCC2)nc(N2CCOCC2)n1)c1ccc([N+](=O)[O-])cc1`, the inhibition is 56.3% (active).

As for `CC(C)C(C)NC(=O)CN1C(=O)NC2(CCCc3ccccc32)C1=O` (configuration not stated), the inhibition was -2.2% (inactive).

On to `CC(=O)NC1(C2CCCCC2=O)CCCCC1` (configuration not stated), for which the inhibition was 4.2% (inactive).

Turning to `CCC(=O)Nc1cccc2cccnc12`, the inhibition is 1.3% (inactive).

Take `CCSC1=C(C#N)C(c2ccc3c(c2)OCO3)C2=C(CCCC2=O)N1` (configuration not stated): the inhibition was 7.2% (inactive).

Regarding `COCc1cc(C)[nH]c(=O)c1C#N`, the inhibition is -5.6% (inactive).

For `C=CCn1c(COc2ccccc2F)nnc1SCC(=O)NC(=O)NCc1ccco1`, the inhibition was -4% (inactive).

With `CC(C)(C)c1ccc(C(=O)NNc2cc(N3CCCCC3)nc(N3CCCCC3)n2)cc1`, the inhibition is 18.1% (inactive).

On to `Nc1ccc2c(c1)C/C(=C/c1ccco1)C2=O`, for which the inhibition was -39.6% (inactive).

With `CCOc1ccc2nc(NS(=O)(=O)c3ccc4c(c3)n(C)c(=O)n4C)sc2c1`, the inhibition is -21% (inactive).

As to `COc1ccc2c(c1)C1=NN(/C(C)=C/C(C)=O)C(c3cccc(F)c3)C1CC2` (configuration not stated), the inhibition is 44.9% (inactive).

In the case of `O=C(CSc1nnc(-c2ccc(Cl)s2)o1)N1CCOCC1`, the inhibition is 30.1% (inactive).

Regarding `O/C(=C\c1ccc2ccccc2n1)c1ccc(O)cc1O`, the inhibition was -10.3% (inactive).

On to `O=C(O)c1ccccc1C(=O)Nc1ccc(Br)c2cccnc12`, for which the inhibition is 53.1% (active).

For `COc1ccc(C2Nc3ccccc3C(=O)N2NS(=O)(=O)c2ccc(C)cc2)cc1` (configuration not stated), the inhibition was 5.5% (inactive).

On to `CCC(CO)NCc1ccc(OCC(=O)Nc2cccc(C(F)(F)F)c2)c(OC)c1` (configuration not stated), for which the inhibition is -1.3% (inactive).

Consider `CCOC(=O)c1cnc2ccc(OC)cc2c1NCc1ccccc1`, for which the inhibition is 27.2% (inactive).

On to `COc1ccc(NC(=O)C(c2cc3c(cc2[N+](=O)[O-])OCO3)N(C)c2ccccc2)cc1` (configuration not stated), for which the inhibition was 43.1% (inactive).

Consider `Cc1[nH][nH]c(=O)c1C(c1c(C)[nH][nH]c1=O)c1cn(Cc2ccc(Cl)c(Cl)c2)c2ccccc12`, for which the inhibition is 58% (active).

In the case of `Cc1cc(S(=O)(=O)Nc2ccc(F)cc2)c(C)s1`, the inhibition was 5% (inactive).

On to `Cc1ccc(/C=c2/sc3n(c2=O)CCCN=3)o1`, for which the inhibition was -24.9% (inactive).

As to `Cc1cc(C)c(S(=O)(=O)Nc2cccc(S(=O)(=O)NC3=NCCC3)c2)c(C)c1`, the inhibition is -4.4% (inactive).

On to `O=C(COc1cccc2c1CCN(Cc1ccc(Cl)cc1)C2=O)N1CCOCC1`, for which the inhibition is -2.4% (inactive).

On to `Clc1cccc(OCCn2cncn2)c1Cl`, for which the inhibition is -4.8% (inactive).

Take `COc1ccccc1N1CCN(Cc2cc(Br)c(O)c3ncccc23)CC1`: the inhibition is 43.7% (inactive).

On to `CCOc1ccc(NC(=O)c2ccc(NC(=S)NC3CCCCC3)cc2)cc1`, for which the inhibition is 52.6% (active).

Regarding `COc1ccc(NC(=S)Nc2ccc3nc(C)c(C)nc3c2)cc1`, the inhibition was 54.2% (active).

`CC(=O)N1CCN(C2=Nc3cccc4cccc2c34)CC1`: the inhibition was 52.4% (active).

`Cc1cccc2cn[nH]c12`: the inhibition is -8.9% (inactive).

For `COc1ccc(C)cc1-n1c(SCC(=O)Nc2cc(C)on2)nc2ccccc2c1=O`, the inhibition is 10.8% (inactive).

Turning to `Cn1c(=O)n(Cc2ccc(Cl)cc2)c(=O)c2c1nc1n2CCN1Cc1ccco1`, the inhibition was 7.4% (inactive).

Take `O=C(c1ccccc1)c1coc2c1C(=O)c1ccccc1C2=O`: the inhibition is 30.7% (inactive).

As for `O=c1[nH]c2cc3c(cc2cc1CN(Cc1nnnn1CC1CCCO1)C1CCCC1)OCO3` (configuration not stated), the inhibition is -6.2% (inactive).

For the compound `Cc1cc(CNC(=O)COc2ccccc2F)c2ccccc2n1`, the inhibition is -0.4% (inactive).

As to `COc1ccc(C(=O)NC(C)c2nnc(SCC(=O)Nc3nc4ccccc4s3)n2C)cc1` (configuration not stated), the inhibition was 4.8% (inactive).

On to `CC(=O)Nc1ccc(N=Cc2ccc(OCc3ccccc3)cc2)cc1`, for which the inhibition was 10.3% (inactive).

On to `COc1cc(-c2nnc(SCC(=O)OC3CCCCC3)o2)cc(OC)c1OC`, for which the inhibition is 5.5% (inactive).

Take `CN(C)/C=N/C1=C(C#N)C(c2cccs2)c2ccc3ccccc3c2O1` (configuration not stated): the inhibition is 55.2% (active).

Take `C=CCNC(=O)c1ccc2c(c1)nnn2C`: the inhibition is 3.7% (inactive).

As for `CCCN(CCC)C(=S)NC(=O)c1ccc(Cl)cc1Cl`, the inhibition was 87.2% (active).

In the case of `CCC(C)C(=O)Nc1ncc2c(n1)CC(c1cccs1)CC2=O` (configuration not stated), the inhibition was -1.8% (inactive).

In the case of `CC(C)Cn1nc(NC(=O)C2CCCO2)c2cc3ccccc3nc21` (configuration not stated), the inhibition was 6.4% (inactive).

For `CCN(Cc1ccncc1)S(=O)(=O)c1ccc(C(C)=O)cc1`, the inhibition was -13.6% (inactive).

Take `CCOC(=O)C1=C(C)NC(=O)NC1c1ccc(N(CC)CC)cc1` (configuration not stated): the inhibition was 25.8% (inactive).

Regarding `Clc1ccc(CSc2ncnc3nc[nH]c23)cc1`, the inhibition was 3.6% (inactive).

Consider `Nc1cc2c(cc1[N+](=O)[O-])OCO2`, for which the inhibition was 52.9% (active).

Consider `CCCNS(=O)(=O)c1ccc(CCC(=O)Nc2ccc3c(c2)OCCO3)cc1`, for which the inhibition was 50.1% (active).

For `COc1cc(=O)n(C)c2cc(N(C)C)ccc12`, the inhibition was 6.9% (inactive).

Take `COC(=O)C1=C(C)N(CCc2ccc(OC)c(OC)c2)C(=O)/C1=C\c1ccc(O)cc1`: the inhibition was 6% (inactive).

Turning to `CCOC(=O)c1ccc(S(=O)(=O)N2CCN(S(=O)(=O)CC)CC2)cc1`, the inhibition was 4.2% (inactive).

As for `CCOC(=O)c1c(C)c(C(=O)NCc2cccnc2)c(C)n1CC`, the inhibition is 108% (active).

Regarding `O=C1S/C(=C\c2ccc(N3CCOCC3)o2)C(=O)N1Cc1c(F)cccc1Cl`, the inhibition was 56.3% (active).

Regarding `Oc1c(Cl)cc(Cl)cc1C=Nc1ccc2c(c1)OCCO2`, the inhibition was 25% (inactive).

As to `CCC(=O)NC(c1ccc(N(C)C)cc1)c1c(O)ccc2ccccc12` (configuration not stated), the inhibition is 62% (active).

Turning to `CCCOC(=O)c1cc(NC(=O)/C=C/c2ccccc2)ccc1O`, the inhibition is 14.7% (inactive).

As to `COc1ccc2ccccc2c1C(O)c1nccn1C` (configuration not stated), the inhibition is 64.7% (active).

With `CCCCN(CCCC)C(=S)NC(=O)c1ccccc1Cl`, the inhibition was 7.7% (inactive).

In the case of `Cc1ccc2nc(SCC(=O)Nc3cccc(S(=O)(=O)N(C)C)c3)[nH]c2c1`, the inhibition was 10.5% (inactive).

For `O=C(Nc1ccc(S(=O)(=O)Nc2ncccn2)cc1)C1COc2ccccc2O1` (configuration not stated), the inhibition is 8.2% (inactive).

For `Cc1cccc(C)c1OCC(=O)N/N=C/c1cc2c(cc1[N+](=O)[O-])OCO2`, the inhibition is -72.5% (inactive).

As to `CC1=C(C#N)C(=O)NC(=O)/C1=C\c1ccc(-c2cc(C)c(C)cc2[N+](=O)[O-])o1`, the inhibition is 52.8% (active).

As to `CCOc1cc(N2CCOCC2)c(OCC)cc1NC(=O)CCC1CCCC1`, the inhibition was 17.2% (inactive).

`CC1=C(C(=O)Nc2ccccc2)C(c2cccs2)NC(=O)N1` (configuration not stated): the inhibition is -0.7% (inactive).

As for `O=C1OCC(CO)(CO)N=C1NNc1cc(Cl)ccc1Cl`, the inhibition is -81.3% (inactive).

Consider `COc1ccc2c([N+](=O)[O-])c(Cl)[nH]c2c1`, for which the inhibition is 67.9% (active).

These data come from PubChem BioAssay AID1220 (Sanford-Burnham Center for Chemical Genomics, 2008).
